About 150 (12%) of roughly 1,300 compounds were called active. Inconclusive results (about 30%) are left out. This excerpt belongs to a sample that is enriched for actives. A number with no mark means an inactive call. Calls follow the shape of the dose curve; as a rule, active = well fitted cell-killing curve with a large enough effect; inconclusive = small, poorly fitted or top-dose-only effect, or effect the other way; inactive = flat fitted curve, though single readings scatter.
Experiment: qHTS of small molecules that selectively kill Giardia lamblia: Hit Validation in HepG2 cytotox;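 also: compound exposure lasted overnight at 37 deg C; nearly all actives have a fitted effect of over 55% in size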;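 as to activity change, negative = cytotoxicity: viability measured as cellular ATP by ATPLite luminescence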
Settings: cell viability; Potency: HepG2 cytotoxicity; series mostly up to 38.3 µM; activity change, negative = cytotoxicity: at the top concentration
Method in brief: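 HepG2 cells seeded and incubated overnight at 37 deg C, then 23 nL compound added by pintool and incubated overnight at 37 deg C. Viability read as ATP luminescence with ATPLite after 15 min at room temperature.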
% is scaled to controls: 0 for no effect and ±100 for the full control effect; potency is read from the fitted curve at half-maximal effect.

Row | SMILES | activity change, negative = cytotoxicity [%] | Potency
1 | COc1ccc(-n2nc([N+](=O)[O-])c(=NCCc3ccc(C)cc3)n2O)cc1 | 0.151 | –
2 | O=[N+]([O-])c1cn(-c2nc(-c3ccco3)cc(C(F)(F)F)n2)cn1 | 2.48 | –
3 | O=C1C2C3C=CC(C3)C2C(=O)N1Nc1ccc([N+](=O)[O-])cc1[N+](=O)[O-] (stereo not drawn) | -9.27 | –
4 | CN(C)/[N+]([O-])=N/Oc1ccc([N+](=O)[O-])cn1 | 15 | –
5 | CNN/C(N=Cc1ccc([N+](=O)[O-])s1)=N\S(=O)(=O)c1cc(C)c(Cl)cc1SCc1ccccc1 | -14.4 | –
6 | COc1ccc(-c2cn3cc([N+](=O)[O-])ccc3n2)cc1OC | -4.09 | –
7 | O=[N+]([O-])c1cc(/C=N/Nc2nc(N3CCCCC3)nc(N3CCCCC3)n2)ccc1O | 10.5 | –
8 | Clc1ccc(CSc2nc3ccncc3[nH]2)cc1 | – | 1170 nM (active)
9 | COc1ccc2cc(-c3cc(C(=O)OCC(=O)Nc4c(C)n(C)n(-c5ccccc5)c4=O)c4ccccc4n3)ccc2c1 | – | 464 nM (active)
10 | O=[N+]([O-])c1nn(-c2ccc3c(c2)OCCO3)n(O)c1=NCCCO | 6.86 | –
11 | O=C(c1ccc(CSc2nc3ccncc3[nH]2)cc1)N1CCCCCC1 | – | 927 nM (active)
12 | Cc1nc2c(N=Nc3ccccc3F)c(N)nn2c(N)c1C#N | 2.35 | –
13 | COCCn1c(C)cc(C(=O)COc2ccc(C)nc2[N+](=O)[O-])c1C | -1.94 | –
14 | Cc1ccc(S(=O)(=O)N2[C@@H](c3cccc(Cl)c3)C(C(=O)O)=CC[C@H]2c2cccc(Cl)c2)cc1 | 6.73 | –
15 | Cc1cccc(N2CCN(Cc3ccc([N+](=O)[O-])o3)CC2)c1C | 13.8 | –
16 | CC1CCN(c2c([N+](=O)[O-])nn(-c3ccc4c(c3)OCCO4)[n+]2[O-])CC1 | 0.373 | –
17 | O=[N+]([O-])c1cccc(-n2nnnc2CNCc2ccccc2)c1 | 4.65 | –
18 | O=C(COc1cccnc1[N+](=O)[O-])c1c[nH]c2ccccc12 | 3.05 | –
19 | CCc1cccc(NC(=O)CCCSc2nc3ccccc3[nH]2)c1 | – | 16500 nM (active)
20 | O=[N+]([O-])c1nn(-c2ccc3c(c2)OCCO3)n(O)c1=NC1CCCCC1 | -2.04 | –
21 | O=C(Nc1nc2c(F)cccc2s1)c1ccc([N+](=O)[O-])o1 | -2.51 | –
22 | COc1ccccc1C1OC2=C(Nc3ccc([N+](=O)[O-])cc3N2)C1=O (stereo not drawn) | 5.53 | –
23 | COc1cc2c(cc1OC)CN(C(=O)c1ccc([N+](=O)[O-])o1)CC2 | -5.91 | –
24 | COc1cccc(CSc2nc3ccncc3[nH]2)c1 | – | 4650 nM (active)

Row | SMILES | activity change, negative = cytotoxicity [%] | Potency
25 | CCOc1ccc2nc(NC(=O)c3c([N+](=O)[O-])cnn3CC)sc2c1 | 2.03 | –
26 | CC1(C)CC2CC(C)(CN2S(=O)(=O)c2cccc(C(=O)O)c2)C1 (stereo not drawn) | -6.79 | –
27 | O=C(NCc1ccccn1)C1CCCN(S(=O)(=O)c2cc(Cl)ccc2Cl)C1 (stereo not drawn) | – | 3690 nM (active)
28 | NC(=S)NN=C1CCCCCCCC1 | 0.789 | –
29 | O=[N+]([O-])c1ccc(CN2CCN(c3ccccc3Cl)CC2)o1 | 9.64 | –
30 | O=[N+]([O-])c1ccc(/C=N/Nc2ncccc2[N+](=O)[O-])s1 | 4.72 | –
31 | COc1ccc(C(C)=O)cc1COc1cccnc1[N+](=O)[O-] | 4.35 | –
32 | Cc1nnc(SCc2ccc([N+](=O)[O-])cc2)[nH]c1=O | 13.3 | –
33 | CC(=O)N1CCN(c2ccc(S(C)(=O)=O)cc2[N+](=O)[O-])CC1 | 14.8 | –
34 | Cc1cccc(NC(=O)CN2C(=O)S/C(=C\c3ccc(O)c([N+](=O)[O-])c3)C2=O)c1 | 1.03 | –
35 | O=C(CSc1nnc(NC(=O)c2c(F)cccc2F)s1)Nc1ccc(F)cc1 | 5.56 | –
36 | COC1C(OC(=O)/C=C/C=C/C=C/C=C/C(=O)O)CCC2(CO2)C1C1(C)OC1CC=C(C)C (stereo not drawn) (tested in a mixture with another compound) | 21.4 | –
37 | COc1ccc2nc(C)cc(N/N=C/c3ccc(F)cc3)c2c1 | – | 2330 nM (active)
38 | O=C(CCN1C(=O)c2ccccc2C1=O)NCc1ccc(F)cc1 | 21.1 | –
39 | COc1ccccc1CNC(=O)CSc1ccsc1[N+](=O)[O-] | 10.1 | –
40 | Cc1ccc(CNC(=O)CSc2ccsc2[N+](=O)[O-])cc1 | 11.7 | –
41 | CC(C)CC(=O)NC(=S)NNC(=O)c1ccc([N+](=O)[O-])cc1 | -5.24 | –
42 | COc1ccc(/C=N/Nc2cc(C)nc3c(C)cccc23)cc1 | – | 13100 nM (active)
43 | O=C(Nc1ccc(F)cc1)C1CCN(C(=O)c2ccc([N+](=O)[O-])cc2)CC1 | -6.84 | –
44 | O=[N+]([O-])/C(Cl)=C(/NCCO)C(Cl)=C(Cl)Cl | 18.1 | –
45 | Cc1ccc(CC(=O)Nc2ncc([N+](=O)[O-])s2)cc1 | 3.03 | –
46 | CN(C)CCCn1cnc2c(c1=N)C(c1ccccc1)c1ccc3ccccc3c1O2 (stereo not drawn) | – | 2070 nM (active)
47 | Cc1ccc(CSc2nc3ccncc3[nH]2)cc1 | – | 369 nM (active)
48 | c1ccc(-c2nc(-c3cnc4ccccc4n3)cs2)cc1 | -21.7 | –
